Common to all, as to assay: DAPPL (digital affinity profiling via proximity ligation, sequencing); 10 mM Tris-HCl pH 7.5, 50 mM NaCl, 1 mM DTT, 4% glycerol, room temperature, 30 min; GST-TFs on glutathione beads, 16-mer random dsDNA library, 0.1% formaldehyde crosslink after washing; high values mean tight binding
Common to all, as to conditions: protein: recombinant; tags: N-terminal GST; dsDNA, one strand shown

One assay deals with T1, GABPA (Homo sapiens, UniProt Q06546 1-454).
T1 sequence: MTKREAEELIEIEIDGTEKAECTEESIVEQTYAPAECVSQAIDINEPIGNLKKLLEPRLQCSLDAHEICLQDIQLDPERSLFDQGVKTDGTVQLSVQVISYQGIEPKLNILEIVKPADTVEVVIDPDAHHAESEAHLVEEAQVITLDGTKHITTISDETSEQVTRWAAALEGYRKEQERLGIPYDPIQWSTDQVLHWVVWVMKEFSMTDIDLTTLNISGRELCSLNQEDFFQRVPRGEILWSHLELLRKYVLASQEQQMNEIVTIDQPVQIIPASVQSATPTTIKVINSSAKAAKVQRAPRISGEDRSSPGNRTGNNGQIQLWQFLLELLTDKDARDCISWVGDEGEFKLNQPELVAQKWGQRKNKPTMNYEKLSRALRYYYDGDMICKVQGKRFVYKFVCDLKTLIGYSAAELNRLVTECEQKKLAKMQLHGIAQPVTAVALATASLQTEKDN
In outline: (§1)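 Sequencing on an Illumina NextSeq500 followed washing, crosslinking with 0.1% formaldehyde, proximity ligation (BsaI/T4 ligase, 1 h, 37 °C) and PCR amplification of pools that had been incubated for 30 min at room temperature with 200 nmole of a random double-stranded 16-mer DNA library in Tris/NaCl/DTT/glycerol buffer. Each pool held DNA-barcoded human transcription factors, expressed in yeast as GST fusions and captured on glutathione beads, plus a tag-only sample. Binding signal is a hexamer's read frequency for a factor divided by its frequency in the tag-only sample.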

The target in a further assay is T2, ERG (Homo sapiens, UniProt P11308 1-479).
T2 sequence: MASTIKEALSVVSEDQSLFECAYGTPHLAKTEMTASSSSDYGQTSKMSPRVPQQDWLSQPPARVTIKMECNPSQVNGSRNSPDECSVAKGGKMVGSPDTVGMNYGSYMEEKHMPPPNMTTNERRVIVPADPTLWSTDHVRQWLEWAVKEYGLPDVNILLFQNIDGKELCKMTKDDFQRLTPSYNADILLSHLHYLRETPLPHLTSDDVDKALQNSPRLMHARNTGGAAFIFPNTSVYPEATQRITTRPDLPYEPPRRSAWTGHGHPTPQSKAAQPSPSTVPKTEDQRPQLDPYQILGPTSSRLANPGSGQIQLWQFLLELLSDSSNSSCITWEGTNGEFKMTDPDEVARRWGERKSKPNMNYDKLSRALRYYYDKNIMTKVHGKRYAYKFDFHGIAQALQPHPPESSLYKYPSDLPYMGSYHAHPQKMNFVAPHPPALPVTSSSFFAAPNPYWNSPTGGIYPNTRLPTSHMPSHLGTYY
In outline: as §1

The target of the next assay is ELF1 (Homo sapiens, UniProt P32519 1-619). In outline:
as §1

The target of another assay is T3, EHF (Homo sapiens, UniProt Q9NZC4 1-300).
T3 sequence: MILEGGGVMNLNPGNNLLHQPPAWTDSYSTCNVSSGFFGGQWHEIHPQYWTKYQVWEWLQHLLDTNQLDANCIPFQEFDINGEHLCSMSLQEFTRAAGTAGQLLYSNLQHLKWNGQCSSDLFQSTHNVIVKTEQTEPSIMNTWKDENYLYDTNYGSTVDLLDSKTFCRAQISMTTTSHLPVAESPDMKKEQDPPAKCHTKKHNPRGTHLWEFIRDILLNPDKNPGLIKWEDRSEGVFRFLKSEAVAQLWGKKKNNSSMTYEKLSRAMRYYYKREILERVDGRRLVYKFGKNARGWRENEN
The gist of the method: as §1

A further assay concerns the target T4, ELK3 (Homo sapiens, UniProt P41970 1-407).
T4 sequence: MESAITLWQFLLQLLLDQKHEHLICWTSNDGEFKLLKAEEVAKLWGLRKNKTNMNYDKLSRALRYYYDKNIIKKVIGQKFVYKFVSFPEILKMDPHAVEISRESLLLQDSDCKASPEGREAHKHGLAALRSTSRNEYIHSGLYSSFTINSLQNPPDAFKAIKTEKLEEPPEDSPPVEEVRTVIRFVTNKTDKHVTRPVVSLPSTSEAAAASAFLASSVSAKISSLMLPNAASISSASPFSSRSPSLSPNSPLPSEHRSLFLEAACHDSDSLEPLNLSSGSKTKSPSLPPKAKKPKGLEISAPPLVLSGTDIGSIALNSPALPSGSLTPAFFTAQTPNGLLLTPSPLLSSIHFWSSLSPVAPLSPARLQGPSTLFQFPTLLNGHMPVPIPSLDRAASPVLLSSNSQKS
The gist of the method:
as §1

In another assay the target is T5, SPIC (Homo sapiens, UniProt Q8N5J4 1-248).
T5 sequence: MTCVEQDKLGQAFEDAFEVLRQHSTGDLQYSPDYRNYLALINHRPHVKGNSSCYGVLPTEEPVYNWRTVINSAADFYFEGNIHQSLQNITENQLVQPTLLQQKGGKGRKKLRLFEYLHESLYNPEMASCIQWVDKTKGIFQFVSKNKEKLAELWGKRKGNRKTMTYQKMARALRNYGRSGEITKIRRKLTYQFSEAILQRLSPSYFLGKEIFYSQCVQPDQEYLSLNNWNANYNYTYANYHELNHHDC
The gist of the method:
as §1

A further assay deals with ETV1 (Homo sapiens, UniProt P50549 1-477). The gist of the method: as §1
Sequence of ETV1 (P50549 whole entry): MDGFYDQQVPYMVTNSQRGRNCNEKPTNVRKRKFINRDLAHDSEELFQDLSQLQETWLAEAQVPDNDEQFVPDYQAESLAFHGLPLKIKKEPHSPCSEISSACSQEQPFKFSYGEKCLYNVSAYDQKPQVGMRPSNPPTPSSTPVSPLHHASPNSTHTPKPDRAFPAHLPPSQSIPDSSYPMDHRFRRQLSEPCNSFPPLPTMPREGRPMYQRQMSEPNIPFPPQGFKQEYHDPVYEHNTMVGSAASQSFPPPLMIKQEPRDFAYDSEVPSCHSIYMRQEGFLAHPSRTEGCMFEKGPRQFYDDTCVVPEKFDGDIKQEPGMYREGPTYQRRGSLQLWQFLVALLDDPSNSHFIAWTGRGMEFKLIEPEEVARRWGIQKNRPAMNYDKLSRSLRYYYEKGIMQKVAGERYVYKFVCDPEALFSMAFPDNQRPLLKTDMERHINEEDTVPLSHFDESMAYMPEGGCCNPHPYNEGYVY
The target in another assay is T6, ERF (Homo sapiens, UniProt P50548 1-548).
T6 sequence: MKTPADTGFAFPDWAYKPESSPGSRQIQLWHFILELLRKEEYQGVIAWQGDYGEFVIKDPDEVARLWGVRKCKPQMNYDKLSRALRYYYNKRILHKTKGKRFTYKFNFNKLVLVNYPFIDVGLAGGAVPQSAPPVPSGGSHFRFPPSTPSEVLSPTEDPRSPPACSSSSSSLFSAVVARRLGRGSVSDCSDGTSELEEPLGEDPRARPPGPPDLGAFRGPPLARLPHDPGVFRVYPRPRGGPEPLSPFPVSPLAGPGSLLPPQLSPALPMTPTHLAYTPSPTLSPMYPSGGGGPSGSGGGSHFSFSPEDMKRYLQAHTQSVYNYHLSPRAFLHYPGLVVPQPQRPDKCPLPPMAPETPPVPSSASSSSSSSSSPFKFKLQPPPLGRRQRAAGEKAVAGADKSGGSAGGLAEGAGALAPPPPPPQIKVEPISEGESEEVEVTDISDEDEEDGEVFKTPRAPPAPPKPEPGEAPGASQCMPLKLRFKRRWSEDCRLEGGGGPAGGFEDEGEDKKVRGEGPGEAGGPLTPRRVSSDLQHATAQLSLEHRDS
The gist of the method: as §1

In another assay the target is T7, ETV3L (Homo sapiens, UniProt Q6ZN32 1-361).
T7 sequence: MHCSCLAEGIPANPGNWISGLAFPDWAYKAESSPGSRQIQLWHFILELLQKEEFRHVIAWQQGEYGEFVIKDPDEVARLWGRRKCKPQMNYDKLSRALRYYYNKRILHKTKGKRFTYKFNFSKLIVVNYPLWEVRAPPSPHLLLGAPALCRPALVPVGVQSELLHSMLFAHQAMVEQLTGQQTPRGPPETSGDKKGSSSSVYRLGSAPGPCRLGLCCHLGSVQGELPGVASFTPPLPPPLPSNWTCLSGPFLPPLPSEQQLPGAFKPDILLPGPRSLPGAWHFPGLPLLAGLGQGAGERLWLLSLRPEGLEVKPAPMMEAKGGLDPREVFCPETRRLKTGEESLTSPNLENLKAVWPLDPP
In outline: as §1

For a further assay, the target named is T8, ETS2 (Homo sapiens, UniProt P15036 1-469).
T8 sequence: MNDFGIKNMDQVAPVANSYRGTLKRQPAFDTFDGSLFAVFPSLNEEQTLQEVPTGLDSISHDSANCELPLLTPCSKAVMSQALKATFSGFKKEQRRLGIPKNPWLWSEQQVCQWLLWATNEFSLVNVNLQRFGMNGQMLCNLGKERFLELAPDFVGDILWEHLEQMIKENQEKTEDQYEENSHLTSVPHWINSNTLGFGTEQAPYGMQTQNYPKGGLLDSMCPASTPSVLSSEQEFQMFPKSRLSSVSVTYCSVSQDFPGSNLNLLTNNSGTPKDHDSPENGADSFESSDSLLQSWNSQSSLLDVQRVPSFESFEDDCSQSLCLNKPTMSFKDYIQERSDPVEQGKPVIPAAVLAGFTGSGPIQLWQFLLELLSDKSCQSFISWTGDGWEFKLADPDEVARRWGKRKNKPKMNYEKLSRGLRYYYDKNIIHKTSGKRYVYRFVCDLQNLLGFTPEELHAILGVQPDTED
The gist of the method: as §1

A further assay has as its target T9, ETV7 (Homo sapiens, UniProt Q9Y603 1-341).
T9 sequence: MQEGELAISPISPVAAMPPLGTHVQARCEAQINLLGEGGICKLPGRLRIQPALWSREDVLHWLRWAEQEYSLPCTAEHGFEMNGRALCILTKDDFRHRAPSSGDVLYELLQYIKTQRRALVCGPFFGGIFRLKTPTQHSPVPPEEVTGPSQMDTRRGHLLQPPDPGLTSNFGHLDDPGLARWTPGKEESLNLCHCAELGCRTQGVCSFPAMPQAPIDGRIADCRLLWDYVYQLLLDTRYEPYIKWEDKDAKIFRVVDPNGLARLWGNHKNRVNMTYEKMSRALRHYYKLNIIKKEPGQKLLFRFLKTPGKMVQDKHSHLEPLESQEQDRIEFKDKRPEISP
In outline:
as §1

In a further assay the target is T10, ETV3 (Homo sapiens, UniProt P41162-2 1-143).
T10 sequence: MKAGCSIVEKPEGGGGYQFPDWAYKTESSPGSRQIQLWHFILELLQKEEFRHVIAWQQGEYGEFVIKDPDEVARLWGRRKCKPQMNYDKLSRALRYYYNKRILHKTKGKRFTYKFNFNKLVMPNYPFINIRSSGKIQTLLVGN
In outline: as §1

Sequence of ELF1 (P32519 whole entry): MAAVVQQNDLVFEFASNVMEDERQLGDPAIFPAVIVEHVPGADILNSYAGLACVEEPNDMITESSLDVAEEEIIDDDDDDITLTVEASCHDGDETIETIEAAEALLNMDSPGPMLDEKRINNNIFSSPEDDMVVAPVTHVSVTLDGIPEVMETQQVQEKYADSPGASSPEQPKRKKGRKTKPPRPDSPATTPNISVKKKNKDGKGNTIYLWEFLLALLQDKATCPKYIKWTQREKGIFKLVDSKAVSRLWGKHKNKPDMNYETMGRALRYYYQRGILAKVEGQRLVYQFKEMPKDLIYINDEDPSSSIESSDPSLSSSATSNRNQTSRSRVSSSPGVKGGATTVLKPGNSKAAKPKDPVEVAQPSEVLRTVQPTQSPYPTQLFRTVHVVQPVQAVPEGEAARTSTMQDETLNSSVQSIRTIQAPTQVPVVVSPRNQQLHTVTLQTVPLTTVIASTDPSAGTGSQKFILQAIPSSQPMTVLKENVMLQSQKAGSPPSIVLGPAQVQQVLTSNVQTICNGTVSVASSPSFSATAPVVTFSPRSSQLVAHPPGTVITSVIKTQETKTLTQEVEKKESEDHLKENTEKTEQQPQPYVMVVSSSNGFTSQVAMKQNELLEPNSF

Take TCTAGA: the binding signal was 1.02 fold enrichment (6-mer frequency, TF over GST control) with GABPA; 1 fold enrichment (6-mer frequency, TF over GST control) in the assay with ERG; 1 fold enrichment (6-mer frequency, TF over GST control) in the assay with ELF1; 1.11 fold enrichment (6-mer frequency, TF over GST control) with EHF; 1.18 fold enrichment (6-mer frequency, TF over GST control) with ELK3; 1.05 fold enrichment (6-mer frequency, TF over GST control) with SPIC. The binding signal with ETV1 was 1.02 fold enrichment (6-mer frequency, TF over GST control); with ERF, 1.03 fold enrichment (6-mer frequency, TF over GST control); with ETV3L it was 1.03 fold enrichment (6-mer frequency, TF over GST control); with ETS2, 1.05 fold enrichment (6-mer frequency, TF over GST control); in the assay with ETV7 it was 1.03 fold enrichment (6-mer frequency, TF over GST control); with ETV3 it was 1.04 fold enrichment (6-mer frequency, TF over GST control).
